# PubChem BioAssay
# Activity calls are given as the source filed them.
# Columns and labels:
# Albumin (Bos taurus) = Albumin (Bos taurus) (UniProt P02769); assay: compounds binding labelled BSA control protein – biochemical, small-molecule microarray, Alexa647 label, 635/667 nm fluorescence, artefact control for SMM control protein annotation, profiling panel (AID 1118); details: BSA-A647 binding, fluorescence 635 nm, higher = more signal;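 also: score merges 667 nm emission intensity and signal-to-noise per printed compound spot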
# [1] = probe aXIP binding to arrayed compounds – biochemical, NeuroSMM set, 635/667 nm fluorescence, primary screen (AID 1119); details: small-molecule microarray, higher = more signal, called active from +8 up or from −8 down;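 also: probe is the protein aXip251-270 applied at 1 µg/mL to compound-printed slides; binding of probe to printed compounds measured as 667 nm fluorescence plus signal to noise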
# [2] = probe aNOTCH3 binding on compound microarray – biochemical, small-molecule microarray, 635/667 nm fluorescence, primary screen (AID 1120); details: higher = more signal;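 also: probe is a biotin-tagged antibody raised against NOTCH3 rather than NOTCH3 protein; score merges spot fluorescence near 667 nm with spot signal to noise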
# [3] = probe aNOTCH2 binding on compound microarray – biochemical, small-molecule microarray, 635/667 nm fluorescence, primary screen (AID 1121); details: higher = more signal;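 also: score merges feature fluorescence read at 667 nm with its signal to noise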
# [4] = molecular target: Carbonic anhydrase 2 (Homo sapiens) (UniProt P00918); assay: compounds binding carbonic anhydrase 2 – biochemical, small-molecule microarray, Alexa647-labelled CAII, profiling panel (AID 1122); details: CAII-A647 binding fluorescence, higher = more signal
# [5] = COS7 lysate on small-molecule microarray, probe aHis, 635 nm (AID 1123); details: COS7 cell lysate, fluorescence, higher = more signal;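 also: z-score combines 667nm fluorescence intensity with signal-to-noise per printed compound spot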
# [6] = probe aLAP1 signal on lysate-treated microarray – cell lysate, small-molecule microarray, COS7 lysate, primary screen (AID 1124); details: probe aLAP1, fluorescence, higher = more signal;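 also: lysate comes from COS7 cells expressing LAP1 and is applied at 0.3 µg/mL; score merges spot fluorescence near 667 nm with signal-to-noise over triplicate slides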
# Sam68 (KHDRBS1) = assay: compounds binding KHDRBS1 protein – biochemical, small-molecule microarray, 635 nm fluorescence, primary screen (AID 1125); details: higher = more signal;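 also: score merges 667 nm channel intensity with signal to noise over triplicate slides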
# [7] = test system: Chordin-like protein 2 (CHRDL2); assay: compounds binding chordin-like 2 – biochemical, small-molecule microarray, 635 nm fluorescence, primary screen (AID 1126); details: fluorescence 635 nm, higher = more signal;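 also: printed compound slides probed with Chrdl2 protein at 4 µg/mL for 1 h at 4 C; score merges 667 nm emission intensity with signal to noise over three replicate slides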
# [8] = molecular target: Concanavalin-A (Canavalia ensiformis) (UniProt P02866); assay: compounds binding concanavalin A lectin – biochemical, small-molecule microarray, Alexa647 label, 635 nm, artefact control for SMM control protein annotation, primary screen (AID 1127); details: ConA-A647 binding fluorescence, higher = more signal;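 also: z combines 667 nm emission intensity with signal-to-noise across three replicate slides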
# [9] = compounds binding Alexa647 anti-His antibody – biochemical, small-molecule microarray, 635 nm fluorescence, artefact control for SMM control protein annotation, primary screen (AID 1128); details: higher = more signal;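 also: score merges feature fluorescence with signal-to-noise for each printed compound spot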
# [10] = test system: Human papillomavirus type 1a E7 protein (residues 1-88); assay: HPV1a E7 small-molecule binders, primary screen, biochemical, small-molecule microarray, residues 1-88, 635 nm (AID 1129); details: small-molecule microarray binding, fluorescence 635 nm; higher = more signal
# [11] = molecular target: Focal adhesion kinase 1 (Homo sapiens) (UniProt Q05397); assay: PTK2 protein binding on printed compound slides – biochemical, small-molecule microarray, 635/667 nm fluorescence, BSA, DTT, primary screen (AID 1130); details: 635 nm fluorescence, higher = more signal;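 also: composite of spot emission at 667 nm and signal to noise over triplicate slides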
# [12] = test system: Fibrinogen (Alexa647-labelled); assay: Alexa647-fibrinogen binding to printed small molecules – biochemical, small-molecule microarray, 635/667 nm fluorescence, artefact control for SMM control-protein annotation, profiling panel (AID 1131); details: fibrinogen-A647 binding fluorescence, higher = more signal;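 also: z-score merges 667 nm fluorescence with per-spot signal-to-noise over triplicate slides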
# [13] = molecular target: Follistatin (Homo sapiens) (UniProt P19883); assay: FST protein binding to printed compounds – biochemical, small-molecule microarray, 635/667 nm fluorescence, primary screen (AID 1132); details: 635 nm fluorescence, higher = more signal
# [14] = molecular target: Fibroblast growth factor 2 (Homo sapiens) (UniProt P09038); assay: basic fibroblast growth factor binding to printed compounds – biochemical, small-molecule microarray, 635/667 nm fluorescence, primary screen (AID 1133); details: FGF2, fluorescence 635/667, higher = more signal
# [15] = JC-1 mitochondrial potential readout, lung cancer cells – cell-based, A549, JC-1 fluorescence, basal, 24 h, 100 nL, profiling panel (AID 1138); details: higher = more signal;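 also: A549 lung adenocarcinoma cells under basal conditions with no added stimulus; test concentration not given here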
# Lefty1 = Lefty1 protein binding to printed compounds – biochemical, small-molecule microarray, 635/667 nm fluorescence, primary screen (AID 1139); details: fluorescence 635/667, higher = more signal
# [16] = test system: wheat germ agglutinin (Triticum aestivum), Alexa647-labelled; assay: Alexa647-WGA lectin binding to printed small molecules – biochemical, small-molecule microarray, 635/667 nm fluorescence, artefact control for SMM control-protein annotation, profiling panel (AID 1140); details: WGA-A647 binding, 635 nm fluorescence, higher = more signal;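 also: score merges 667 nm feature emission with signal to noise over triplicate slides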
# [17] = molecular target: Luciferin 4-monooxygenase (Photinus pyralis) (UniProt P08659); assay: inhibition of purified Photinus pyralis luciferase – biochemical, luminescence, purified enzyme, 2006 set, primary screen (AID 1141); details: purified firefly luciferase, SteadyGlo luminescence, 30 min; higher = more signal, called active from +8 up or from −8 down;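 also: cell-free assay with purified firefly luciferase at 100 ng per well in PBS; test concentration not given here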
# Chain of Luciferin 4-monooxygenase (Photinus pyralis) (P08659 whole entry, looked up): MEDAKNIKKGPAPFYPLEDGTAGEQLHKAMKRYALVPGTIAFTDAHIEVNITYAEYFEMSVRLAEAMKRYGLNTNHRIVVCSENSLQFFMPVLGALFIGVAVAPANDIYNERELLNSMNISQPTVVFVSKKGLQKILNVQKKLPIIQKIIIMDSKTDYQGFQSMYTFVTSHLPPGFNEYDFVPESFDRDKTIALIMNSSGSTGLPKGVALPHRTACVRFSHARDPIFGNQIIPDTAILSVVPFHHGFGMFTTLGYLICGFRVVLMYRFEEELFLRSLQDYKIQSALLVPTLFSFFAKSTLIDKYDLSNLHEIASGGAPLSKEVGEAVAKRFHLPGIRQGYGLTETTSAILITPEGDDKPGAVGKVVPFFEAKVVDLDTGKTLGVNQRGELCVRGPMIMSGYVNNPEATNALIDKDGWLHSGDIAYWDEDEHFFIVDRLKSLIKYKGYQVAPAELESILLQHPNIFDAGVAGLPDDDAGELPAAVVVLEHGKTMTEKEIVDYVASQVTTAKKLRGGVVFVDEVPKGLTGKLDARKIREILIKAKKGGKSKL
# Chain of Concanavalin-A (Canavalia ensiformis) (P02866 whole entry, looked up): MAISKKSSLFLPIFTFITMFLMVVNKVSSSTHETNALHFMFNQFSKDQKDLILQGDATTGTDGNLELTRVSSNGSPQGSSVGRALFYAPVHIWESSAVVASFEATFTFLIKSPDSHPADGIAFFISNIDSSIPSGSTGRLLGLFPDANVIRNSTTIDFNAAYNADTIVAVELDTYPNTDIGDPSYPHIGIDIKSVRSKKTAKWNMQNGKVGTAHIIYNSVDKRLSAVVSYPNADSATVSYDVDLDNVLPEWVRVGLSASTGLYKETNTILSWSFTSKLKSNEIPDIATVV
# Chain of Albumin (Bos taurus) (P02769 whole entry, looked up): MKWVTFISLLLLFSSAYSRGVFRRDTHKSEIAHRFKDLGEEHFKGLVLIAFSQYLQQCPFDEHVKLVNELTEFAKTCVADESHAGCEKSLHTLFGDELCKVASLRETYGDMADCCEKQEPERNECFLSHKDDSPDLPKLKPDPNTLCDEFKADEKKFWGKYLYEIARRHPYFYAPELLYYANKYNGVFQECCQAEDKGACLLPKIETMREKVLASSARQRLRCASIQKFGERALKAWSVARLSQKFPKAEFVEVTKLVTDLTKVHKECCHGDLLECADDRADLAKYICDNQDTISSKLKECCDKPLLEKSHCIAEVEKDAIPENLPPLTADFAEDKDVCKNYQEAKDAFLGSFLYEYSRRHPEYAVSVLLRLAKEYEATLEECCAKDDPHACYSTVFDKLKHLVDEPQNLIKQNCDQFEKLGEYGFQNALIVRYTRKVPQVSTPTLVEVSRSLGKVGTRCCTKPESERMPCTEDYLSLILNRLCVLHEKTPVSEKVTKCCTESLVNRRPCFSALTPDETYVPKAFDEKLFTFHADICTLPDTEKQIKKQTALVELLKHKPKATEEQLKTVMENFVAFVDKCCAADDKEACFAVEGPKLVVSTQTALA
# Chain of Fibroblast growth factor 2 (Homo sapiens) (P09038 whole entry, looked up): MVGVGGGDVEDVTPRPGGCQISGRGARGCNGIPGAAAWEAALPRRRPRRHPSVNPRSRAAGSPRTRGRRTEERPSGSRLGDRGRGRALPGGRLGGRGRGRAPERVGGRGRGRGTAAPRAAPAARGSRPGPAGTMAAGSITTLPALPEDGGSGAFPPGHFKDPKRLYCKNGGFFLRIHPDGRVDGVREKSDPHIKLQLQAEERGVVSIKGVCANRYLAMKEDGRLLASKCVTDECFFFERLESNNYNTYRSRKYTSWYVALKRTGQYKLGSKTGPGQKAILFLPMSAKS
# Chain of Focal adhesion kinase 1 (Homo sapiens) (Q05397 whole entry, looked up): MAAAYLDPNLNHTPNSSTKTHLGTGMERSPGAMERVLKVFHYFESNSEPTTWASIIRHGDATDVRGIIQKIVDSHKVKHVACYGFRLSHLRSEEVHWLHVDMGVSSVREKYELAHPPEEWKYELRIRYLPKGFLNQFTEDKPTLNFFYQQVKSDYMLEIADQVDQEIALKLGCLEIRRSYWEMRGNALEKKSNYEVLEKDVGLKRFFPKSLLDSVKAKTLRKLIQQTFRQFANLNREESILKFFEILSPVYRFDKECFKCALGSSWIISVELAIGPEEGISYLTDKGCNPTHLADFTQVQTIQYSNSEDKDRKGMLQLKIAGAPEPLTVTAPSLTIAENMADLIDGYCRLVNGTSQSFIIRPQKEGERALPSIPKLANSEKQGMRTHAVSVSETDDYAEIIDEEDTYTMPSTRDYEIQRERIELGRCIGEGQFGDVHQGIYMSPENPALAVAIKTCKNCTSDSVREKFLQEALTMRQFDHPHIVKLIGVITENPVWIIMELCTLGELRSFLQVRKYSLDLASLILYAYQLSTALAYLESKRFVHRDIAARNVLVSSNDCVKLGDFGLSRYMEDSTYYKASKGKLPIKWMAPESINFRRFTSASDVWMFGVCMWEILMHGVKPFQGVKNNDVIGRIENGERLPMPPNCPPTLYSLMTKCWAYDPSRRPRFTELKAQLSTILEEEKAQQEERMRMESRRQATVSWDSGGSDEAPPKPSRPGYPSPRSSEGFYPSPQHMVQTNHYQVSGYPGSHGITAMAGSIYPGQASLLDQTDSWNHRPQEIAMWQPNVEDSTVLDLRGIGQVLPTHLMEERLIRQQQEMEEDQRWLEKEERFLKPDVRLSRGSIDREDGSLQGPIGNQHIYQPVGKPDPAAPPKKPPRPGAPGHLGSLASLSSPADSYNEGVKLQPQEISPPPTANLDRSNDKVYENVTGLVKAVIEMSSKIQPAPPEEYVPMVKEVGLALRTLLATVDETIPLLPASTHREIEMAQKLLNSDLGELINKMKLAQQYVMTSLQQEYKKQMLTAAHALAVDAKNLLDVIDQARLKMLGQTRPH
# Chain of Follistatin (Homo sapiens) (P19883 whole entry, looked up): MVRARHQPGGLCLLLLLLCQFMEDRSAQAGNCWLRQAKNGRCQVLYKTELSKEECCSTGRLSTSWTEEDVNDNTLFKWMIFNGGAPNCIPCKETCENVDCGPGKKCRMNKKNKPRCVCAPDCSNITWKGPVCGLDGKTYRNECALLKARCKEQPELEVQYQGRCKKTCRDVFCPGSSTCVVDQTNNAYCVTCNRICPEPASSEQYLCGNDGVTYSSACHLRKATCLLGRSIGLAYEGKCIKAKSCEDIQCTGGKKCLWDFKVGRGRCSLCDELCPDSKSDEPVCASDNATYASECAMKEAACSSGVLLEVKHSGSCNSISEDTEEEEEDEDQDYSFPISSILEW
SMILES,composite z-score (Albumin (Bos taurus)),composite Z-score [1],composite z-score [2],composite z-score [3],composite z-score [4],composite z-score [5],composite z-score [6],composite z-score (Sam68 (KHDRBS1)),composite z-score [7],composite z-score [8],composite z-score [9],composite z-score [10],composite z-score [11],composite z-score [12],composite z-score [13],composite z-score [14],z-score [15],composite z-score (Lefty1),composite z-score [16],z-score [17]
C#CCCCON=C1C[C@@H](O)[C@@H](O)[C@@H]2[C@@H]3C(=O)N(c4ccc(F)cc4F)C(=O)[C@@H]3CC[C@@H]12,0.373,-0.302 (inactive),-0.113,-0.0569,-0.15,-0.366,0.202,0.428,0.217,0.505,-0.0071,0.111,0.131,0.265,0.141,0.474,-0.633,0.322,0.238,1.04 (inactive)
CO[C@@H]1C=CCC(=O)N2CCC[C@H]2C(=O)OC[C@@H](C)C(=O)OC[C@H]1C,-0.709,1.36 (inactive),0.138,-0.0109,-0.31,-0.0865,-0.176,0.465,1.05,-1.08,0.21,-0.565,-0.267,-0.294,1.34,1.33,2.01,0.925,-0.7,-1.1 (inactive)
O=C1CCCC(C2=CCCCC2=O)C1 (stereo not given),-0.599,0.675 (inactive),0.152,-0.112,-0.139,0.0016,0.0781,-0.532,1.06,-0.719,-0.496,-0.624,0.26,-0.67,1.01,0.567,0.475,1.02,-0.397,-0.242 (inactive)
CC(=O)Nc1ccc([C@@H]2N[C@H](C(=O)O)CC[C@H]2C)cc1,0.0499,0.237 (inactive),-0.132,-0.203,-0.172,-0.0725,0.0356,0.22,0.65,0.36,0.328,0.557,1.12,0.669,0.205,0.284,2.05,0.701,-0.11,-1.38 (inactive)
CC(CCN1CCCc2nc(C)c(C)cc21)=NO[C@@H](C)c1cc(-c2c(C)cc(C)cc2C)no1,0.177,0.121 (inactive),0.0789,-0.0668,0.0276,0.517,0.138,1.04,0.9,0.778,1.4,0.314,0.514,0.745,0.427,0.388,1.91,0.643,0.605,0.0678 (inactive)
COc1cccc([C@H]2Oc3ccc(OC)cc3C(=NO[C@@H]3O[C@H](COC(C)=O)[C@@H](OC(C)=O)[C@H](OC(C)=O)[C@H]3OC(C)=O)[C@@H]2O)c1,0.0351,1.25 (inactive),-0.0598,-0.141,-0.403,0.1,0.474,0.153,-0.0174,-0.143,0.238,0.23,0.478,-0.339,-0.0006,0.192,-0.172,0.228,-0.639,0.713 (inactive)
CC(C)=CCCC(C)=CCON=C1C[C@@H](O)[C@@H](O)[C@@H]2[C@@H]3C(=O)N(C[C@@H]4CCCO4)C(=O)[C@@H]3CC[C@H]12,0.816,0.365 (inactive),0.121,-0.0651,0.22,0.401,-0.592,1.3,1.3,1.13,1.39,1.13,0.349,0.499,1.13,0.945,-0.773,1.24,0.572,0.217 (inactive)
CCOC(=O)[C@H](Cc1ccccc1)NC(=O)CCC1CC(OC(=O)NCc2ccc3c(c2)OCO3)CC2(CCCC(COC(=O)NCCc3ccccc3OC)O2)O1 (stereo not given in full),0.485,-0.344 (inactive),0.0225,-0.184,0.253,1.05,-0.0407,1.29,1.06,1.1,0.969,1.2,0.492,1,1.07,1.32,-0.654,1.36,0.63,0.274 (inactive)
